In the library only some 2.6% were active in any assay of this set; here they are far more common.
H9c2 TAG inh – triacylglycerol accumulation inhibition; H9c2 cells, Nile Red lipid (TAG) fluorescence; cells loaded with 200 µM oleic acid; inhibition, % at 12.5 µM; hit rate 0.66% among 230,000; AID 651582;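 active = pattern-corrected inhibition of lipid staining of at least 50% with the nuclear-stain viability signal not falling by more than 50%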
697 NFkB inh – inhibitors of the PMA/ionomycin-induced NF-kB reporter in 697 B cells; 697 B-cell NF-kB luciferase reporter, 16 h; inhibition, % at 4 µM; hit rate 0.33% among 330,000; AID 435022; in the data active = inhibition above about 35%
Jurkat NFkB inh – lowers PMA/ionomycin-induced NF-kB signal in Jurkat cells; PMA/ionomycin-induced NF-kB luciferase reporter, luminescence; inhibition, % at 4 µM; hit rate 0.53% among 330,000; AID 435003; in the data active = inhibition above about 50%
NR2F2 inh – inhibitors of human COUP-TFII (NR2F2) | P24468 | hit rate 0.7% among 370,000 | inhibition, % at 8.6 µM | HEK293T NGFI-A luciferase reporter, luminescence | AID 686940;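 active = inhibition above a per-plate cutoff, mean inhibition of test wells between control levels plus 3 SD, cut at about 38% in these data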;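 note: cells cotransfected with COUP-TFII expression vector driving the NGFI-A reporter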
Target sequence (P24468 whole entry, looked up): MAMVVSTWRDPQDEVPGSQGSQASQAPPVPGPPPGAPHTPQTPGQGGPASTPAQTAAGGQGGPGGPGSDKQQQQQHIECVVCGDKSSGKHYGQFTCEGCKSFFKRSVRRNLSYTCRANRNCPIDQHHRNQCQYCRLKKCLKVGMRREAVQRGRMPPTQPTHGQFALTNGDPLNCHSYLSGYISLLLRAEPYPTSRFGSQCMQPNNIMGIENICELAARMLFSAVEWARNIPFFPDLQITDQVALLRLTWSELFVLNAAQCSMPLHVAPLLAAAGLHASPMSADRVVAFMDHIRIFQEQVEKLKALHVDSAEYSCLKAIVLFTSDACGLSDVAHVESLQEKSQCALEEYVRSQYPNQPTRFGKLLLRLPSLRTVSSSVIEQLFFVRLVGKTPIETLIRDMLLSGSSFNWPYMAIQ
Cardio protect – myocardial damage modulation in H9c2 cells. H9c2 cardiomyocytes, H2O2 injury protection, ATPLite, 2 h. protection from H2O2 cell death, % at 20 µM. hit rate 0.63% among 360,000;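 active = compounds giving at least 50% protection of heart cells from peroxide-induced death in the single-dose screen, raw or plate-pattern-corrected value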
Gli-Sufu block – antagonists of Gli-Sufu signaling | hit rate 0.74% among 340,000 | inhibition, % at 5 µM | Sufu-KO-LIGHT fibroblasts, Gli luciferase reporter luminescence;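 active = inhibition above about 55%, limit read from the data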
Gli-Sufu confirm – confirmation of Gli-SUFU pathway antagonists; shares compounds with Gli-Sufu block; Sufu-KO-LIGHT cells, Gli luciferase reporter, luminescence; inhibition, % at 5 µM; hit rate 40% among 2,500; AID 602428;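 active = mean inhibition at 5 µM reaching about 45%, limit read from the data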
Gli cytotox – counter-screen for Gli-SUFU antagonists: cytotoxicity | shares compounds with Gli-Sufu block | Sufu-KO-LIGHT cells cytotoxicity, ATP luminescence | cytotoxicity, % at 5 µM | hit rate 32% among 2,500 | AID 651994;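 active = mean cytotoxicity at 5 µM above about 25%, limit read from the data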;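 note: cells exposed to compound overnight for roughly 16 to 18 hours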
Wnt3a counter – counter-screen for Gli-SUFU antagonists: Wnt3a reporter inhibition | shares compounds with Gli-Sufu block | Wnt-LIGHT cells, Wnt3a-driven luciferase reporter, luminescence | inhibition, % at 6.25 µM | hit rate 20% among 2,500 | AID 651995;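 active = mean inhibition above about 25%, limit read from the data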
Hits are given with their value; i = inactive; nt = no result shown; ! = not confirmed by another sample.

SMILES | H9c2 TAG inh | 697 NFkB inh | Jurkat NFkB inh | NR2F2 inh | Cardio protect | Gli-Sufu block | Gli-Sufu confirm | Gli cytotox | Wnt3a counter
Clc1ccc(-n2cc(-c3ccc(Br)cc3)[n+]3c2CCCCC3)cc1 | i | i | i | i | i | i | 68 | 26 | i
C=CCn1c(O)c(N=NC(=S)Nc2ccccc2C)c2cc(S(=O)(=O)N3CCOCC3)ccc21 | nt | i | i | i | i | i | 48.1 | 32.0 | i
O=C(O)c1ccc(N/N=C/c2ccc(OC(=O)c3ccccc3Cl)cc2)cc1 | nt | i | i | i | i | 61 | 64 | i | 79
N#C/C(=C\c1ccc(-c2ccc([N+](=O)[O-])cc2)o1)C(=O)Nc1nc(-c2cccs2)cs1 | i | i | i | i | i | 70 | 80 | i | 44
Cc1ccc(/C=C2\SC(=S)N(c3cccnc3)C2=O)o1 | i | i | i | i | i | i | nt | nt | nt
CCOc1ccc(CN(C)c2ccc(S(=O)(=O)N3CCN(C)CC3)cc2[N+](=O)[O-])cc1OC | i | i | i | nt | i | 59 | i | i | i
c1ccc2c(-c3[nH]ncc3CNCCCn3ncc4ccccc43)cccc2c1 | i | i | i | i | i | 58 | i | i | i
CN(C(=O)CCc1cn(C)c2ccccc12)c1ccc(Oc2cccnc2)cc1 | nt | nt | nt | i | nt | nt | nt | nt | nt
COc1ccc(NC(=O)c2ccc(CNc3c(NC4CCCCC4)c(=O)c3=O)cc2)cc1OC | i | i | i | i | i | 59! | i | i | i
NC(=S)N/N=C/c1ncc(C(F)(F)F)cc1Cl | i | i | i | nt | i | i | 65 | 28 | 44
O=C(NC1=N[C@@]2(C=C3CCCCC3n3c(=O)n(-c4ccccc4)c(=O)n32)[C@H](Cc2ccccc2)N1Cc1ccccc1)c1ccccc1 (stereo partly drawn) | nt | nt | nt | i | nt | nt | nt | nt | nt
CC(=O)/C(N=Nc1ccc(C(=O)O)cc1[N+](=O)[O-])=C(\C)O | i | i | i | i | i | 80 | i | i | i
COc1ccc(N=Cc2ccccc2O)cc1 | i | nt | nt | i | i | i | nt | nt | nt
O=C(CSCc1ccc(Cl)cc1Cl)Nc1ccccc1C(=O)Nc1ccc(C(=O)O)cc1 | i | i | i | i | i | i | i | i | i
O=C(OCC#CCSc1nnc(-c2c[nH]c3ccccc23)o1)c1ccc(F)cc1 | nt | nt | nt | i | nt | nt | nt | nt | nt
O=C(Nc1cccc(S(=O)(=O)N2CCOCC2)c1)c1ccc(Cl)nc1 | i | i | i | i | i | i | nt | nt | nt
CC1CCC(NC(=O)c2cccc(S(=O)(=O)N3CCN(c4ccccc4)CC3)c2)CC1 (stereo not drawn) | i | i | i | i | i | i | 47 | i | i
COc1ccc(CC(=O)Nc2cccc(S(=O)(=O)N3CCCCCC3)c2)cc1OC | nt | nt | nt | 79 | i | i | 49 | 26 | i
CCCCCN1CCCCC(NC(=O)c2cccc(C(F)(F)F)c2)C1=O (stereo not drawn) | nt | nt | nt | i | nt | nt | nt | nt | nt
COCc1cc(N2CCN(C(=O)OC(C)(C)C)C[C@@H]2C)ccc1N1CC[C@@H](O)C1 | nt | nt | nt | i | nt | nt | nt | nt | nt
FC(F)Oc1ccc(-n2cc(-c3ccccc3)[n+]3c2CCCCC3)cc1 | i | i | i | i | i | 66 | 58 | i | i
CN(Cc1ccc(Cl)cc1Cl)C(=O)c1cccc(S(=O)(=O)N2CCN(c3ccccc3)CC2)c1 | i | i | i | i | i | i | nt | nt | nt
CC(=O)N1CCN(C(=O)c2c(-c3ccccc3)noc2C)CC1 | i | i | i | i | i | 59 | i | i | i
COc1ccc(CN2CCN(Cc3cccc(Oc4ccccc4)c3)CC2)c(OC)c1OC | nt | i | i | i | i | i | i | 26 | i
O=C(CSc1nnc(-c2cccnc2)n1Cc1ccco1)Nc1ccc(F)cc1Cl | nt | nt | nt | i | nt | nt | nt | nt | nt
SMILES | H9c2 TAG inh | 697 NFkB inh | Jurkat NFkB inh | NR2F2 inh | Cardio protect | Gli-Sufu block | Gli-Sufu confirm | Gli cytotox | Wnt3a counter
Cc1cccc(C)c1Nc1nnc(SCc2cc([N+](=O)[O-])cc3c2OCOC3)s1 | nt | i | i | i | i | i | nt | nt | nt
O=C(O)C1C2C=CC(C2)C1C(=O)Nc1ccc2c(c1)OCCO2 (stereo not drawn) | i | i | i | nt | i | 60 | i | i | 54
O=C(CSc1nc(C2CC2)nc2c1cnn2-c1ccccc1)Nc1c[nH]c(=O)[nH]c1=O | nt | i | i | i | i | 98.8 | i | i | i
CCC(=O)N1CC2(CC(c3cccc(NC(=O)COc4ccc(Cl)cc4)c3)=NO2)C[C@@H]1C(N)=O (stereo partly drawn) | nt | i | i | nt | nt | nt | nt | nt | nt
COc1cccc(/C=C2\SC(=S)N(CCCC(=O)Nc3cc(C)on3)C2=O)c1 | i | i | i | i | i | i | nt | nt | nt
CCOc1ccc2nc(NC(=O)Nc3ccccc3)sc2c1 | i | i | i | i | i | i | nt | nt | nt
Clc1ccc(/C=N/N2CCN(Cc3ccccc3Cl)CC2)cc1 | nt | i | i | i | i | i | nt | nt | nt
O=C(Nc1cccs1)Nc1c(F)c(F)c(F)c(F)c1F | nt | i | i | i | i | 67.1 | 71.8 | 27.4 | 38.6
CCn1c(=O)n(CC)c2cc(N3CCCC3)c(NC(=O)c3ccc(C)c([N+](=O)[O-])c3)cc21 | nt | i | i | i | i | i | 53 | 35 | i
Clc1ccc(-c2nnc3n2N=C(c2ccc(-c4ccccc4)cc2)CS3)c(Cl)c1 | nt | nt | nt | i | nt | nt | nt | nt | nt
COc1ccc(N2CCN(C3CCCN(C(=O)c4ccoc4)C3)CC2)cc1 (stereo not drawn) | nt | i | i | i | i | 55 | i | i | i
CC(=O)NS(=O)(=O)c1ccc(NC(=S)NC(=O)C(C)C)cc1 | i | i | i | i | i | 92.8 | i | i | i
Cc1ccc(NC(=O)c2cccc(OCc3c(C)noc3C)c2)c(C)c1 | i | i | i | i | i | i | nt | nt | nt
O=C(N[C@@H]1C/C=C\C[C@@H](CC(=O)N(CCO)Cc2ccccc2)C(=O)NC[C@H](c2ccccc2)OC1=O)OCC1c2ccccc2-c2ccccc21 | i | i | i | i | i | 59 | 62 | i | i
O=C(N[C@H]1CCCc2c1cnn2-c1ccc(F)cc1F)c1ccccn1 | nt | nt | nt | i | nt | nt | nt | nt | nt
CN(C)C(=O)c1cccc(-c2cnc3c(NC=O)cc(-c4cc(F)c(F)c(F)c4)cn23)c1 | i | nt | nt | i | i | nt | nt | nt | nt
O=C(COc1ccccc1)Nc1nnc(S(=O)(=O)N2CCCCC2)s1 | nt | i | i | i | i | i | i | i | i
C[C@H](CCC(=O)N(c1ccccc1)c1ccccc1)CC1CCCCC1 | nt | nt | nt | i | nt | nt | nt | nt | nt
CC(Oc1ccc(Br)cc1Br)C(=O)Nc1cccnc1 (stereo not drawn) | i | i | i | i | i | i | nt | nt | nt
C=CCN(C)CC#Cc1ccc(OC)cc1 | nt | nt | nt | i | nt | nt | nt | nt | nt
C[C@@H]1COC(=O)[C@@H](NC(=O)OCC2c3ccccc3-c3ccccc32)C/C=C\C[C@@H](CC(=O)N(CCO)Cc2ccccc2)C(=O)N1 | i | i | i | i | i | 75 | 70 | i | i
COc1ccc2c(c1)CO[C@H]([C@H](O)CO)[C@H]2/C=C/c1ccccc1 | nt | nt | nt | i | nt | nt | nt | nt | nt
Cc1cc(-c2cc(NC(=O)Cc3c[nH]c4ccccc34)ccc2N(C)c2cccnc2)ccc1F | nt | nt | nt | i | nt | nt | nt | nt | nt
